Bioassay records: PubChem BioAssay, National Center for Advancing Translational Sciences (NCATS)
Pf growth 48h: P. falciparum growth inhibition at 48 hours (one generation) | P. falciparum luciferase growth in erythrocytes, 48 h | 5.9% of 310,000 active | AID 504832 | Potency, µM (top dose mostly 28.7 µM), most hits filed as inhibitors
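Firefly luciferase activity from engineered P. falciparum reports growth; inhibitors lower the luminescent signal. Cultures contained 2% hematocrit erythrocytes at 0.1% final parasitemia.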
Sm TGR inh: blocks Schistosoma mansoni thioredoxin glutathione reductase; 3% of 360,000 active; Potency, µM (titrated, usually from 114 µM), most hits filed as inhibitors; purified TGR, DTNB reduction, TNB absorbance 405 nm; note: nearly all actives have a fitted effect of over 60% in size
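First, TGR (20 nM dispensed) and NADPH were mixed with compound. Second, a 15 min room-temperature incubation followed. Third, further NADPH and then DTNB were added to start the reaction. Finally, TNB absorbance was monitored kinetically.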
AmpC inh detg: AmpC beta-lactamase inhibition with detergent present; 0.041% of 370,000 active; AmpC hydrolysis of nitrocefin, absorbance 480 nm, 0.01% Triton; Potency, µM (titrated, usually from 114 µM), actives largely listed as inhibitors; note: nearly all actives have a fitted effect of over 25% in size
Target sequence (P00811 whole entry, looked up): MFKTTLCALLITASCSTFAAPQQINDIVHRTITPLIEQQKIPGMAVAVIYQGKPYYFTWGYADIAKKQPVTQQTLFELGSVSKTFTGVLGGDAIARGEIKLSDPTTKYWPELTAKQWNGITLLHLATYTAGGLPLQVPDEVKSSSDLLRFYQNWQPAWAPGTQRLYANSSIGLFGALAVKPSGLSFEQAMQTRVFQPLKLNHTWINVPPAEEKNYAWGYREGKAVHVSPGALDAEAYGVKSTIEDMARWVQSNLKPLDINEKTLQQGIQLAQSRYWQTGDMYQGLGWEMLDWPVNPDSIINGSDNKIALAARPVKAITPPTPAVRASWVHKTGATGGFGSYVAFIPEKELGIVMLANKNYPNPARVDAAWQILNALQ
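20 mM phosphate pH 7.0 + 0.01% (detergent screen) or 0.0001% Triton X-100; 5.3 nM AmpC reagent; cpd preinc 15 min RT; nitrocefin (800 uM stock) to start; A480 q20 s × 4 min; Activity was normalised to no-enzyme and no-compound control wells.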
SARS PLpro yeast: inhibitors of SARS-CoV papain-like protease in yeast; S. cerevisiae expressing SARS-CoV PLpro, growth rescue; Potency, µM (titrated, usually from 32.9 µM), actives largely listed as activators; 0.19% of 330,000 active; AID 485353; calls by dose curve; note: nearly all actives have a fitted effect of over 55% in size
Pf growth 96h: P. falciparum growth inhibition at 96 hour, primary screen for plastid delayed-death inhibitors | 6.9% of 320,000 active | Potency, µM (titrated, usually from 28.7 µM), actives largely listed as inhibitors | AID 504834 | P. falciparum luciferase reporter growth, 96 h
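Cell-based qHTS: luciferase-tagged P. falciparum in erythrocytes (2% hematocrit, 0.05% parasitemia final) incubated with compounds for 96 hours, 37 C, 5% CO2; luciferase detection reagent then added and luminescence measured.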
AmpC inh no detg: AmpC beta-lactamase inhibition without detergent | P00811 | AmpC nitrocefin hydrolysis, absorbance 480 nm, 0.0001% Triton | Potency, µM (series often up to 57.1 µM), usual class: inhibitors | 0.52% of 330,000 active | AID 485341; note: nearly all actives have a fitted effect of over 20% in size
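AmpC (5.3 nM in the dispensed reagent) in 20 mM phosphate pH 7.0 with 0.01% (detergent screen) or 0.0001% Triton X-100 was preincubated with compounds for 15 min at room temperature. Nitrocefin was then added from an 800 uM solution, and hydrolysis was followed at 480 nm.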
Numbers stand for hits; i = inactive; ? = inconclusive; nt = no result shown; [ ] = remark or other dose. A selection: hits, their analogues and other compounds. The true share with any hit is near 12%. Unless noted, calls come from the whole dose curve; as a rule, active = well fitted curve in the direction sought with a large enough effect; inconclusive = small, poorly fitted or top-dose-only effect, or another doubt; inactive = no such curve, though single readings can be large; an effect the other way counts as inactive or inconclusive.

SMILES	Pf growth 48h	Sm TGR inh	AmpC inh detg	SARS PLpro yeast	Pf growth 96h	AmpC inh no detg
O=C(Nc1ccc(F)cc1)N(CCCN1CCOCC1)Cc1cc2cc3c(cc2[nH]c1=O)OCCO3	10.4µM	i	i	i	i	i
O=[N+]([O-])c1ccc(C[n+]2cccc3c4ccccc4ccc32)cc1	i	i	i	i	i	i
CC(C)[C@H](NC(=O)OC(C)(C)C)c1nnc(S(=O)(=O)Cc2c(F)cccc2Cl)o1	i	1µM	2µM	i	nt	2.51µM
Cc1ccc(S(=O)(=O)c2cn(CC(=O)Nc3ccc4c(c3)OCO4)c3ccccc3c2=O)cc1C	nt	i	i	nt	nt	nt
CCN(CC)CCn1c2ccccc2c2cnc(N)c(C#N)c21	2.62µM	i	i	i	2.62µM	i
CC1CCCN(CCOc2cccc(Oc3ccccc3)c2)C1 (stereo unspecified)	?	i	?	i	i	i
CN(CC(=O)Nc1ccc(Cl)c(C(F)(F)F)c1)C(=O)c1cn2ccccc2n1	i	i	i	i	i	35µM
COc1cccc(NC(=O)c2ccc(NCCCN3CC(C)CC(C)C3)c([N+](=O)[O-])c2)c1 (stereo unspecified)	?	i	i	i	3.7µM	i
COc1ccc(N2CCN(C(c3cc4cc(C)ccc4[nH]c3=O)c3nnnn3Cc3ccccc3)CC2)cc1 (stereo unspecified)	nt	?	i	i	3.7µM	i
CN1C[C@@H]2C(c3ccc(C(F)(F)F)cc3)C3(c4ccc(C#N)cc4)CC2(C3)[C@H]1c1ccccc1 (stereo partly specified)	12µM	i	i	i	12µM	i
CSCC[C@H](N)C(=O)N1CCC(C(=O)N[C@H](C)C(=O)NC(C)c2ccccc2)CC1 (stereo partly specified)	?	i	?	i	i	i
Cc1ccc(C)c(N2CCN(C(=O)c3cc4c(=O)n(Cc5cccs5)ccc4nc3C)CC2)c1	nt	i	i	nt	nt	nt
C[C@H](NS(=O)(=O)c1ccccc1F)C(=O)OCC(=O)N1CCc2ccccc21	nt	i	i	i	i	i
NS(=O)(=O)c1ccc(CCNC(=O)Cn2c(-c3cccs3)cc3ccccc32)cc1	nt	i	i	nt	nt	nt
COC(=O)C1=C(C)N(Cc2ccccc2)C(=NCc2ccc(OC)cc2)N[C@H]1c1ccc(Br)cc1	i	i	?	i	?	i
CCN(CC)CCC#CC(O)(c1ccccc1)c1ccccc1	i	i	i	i	9.3µM	i
O=C(Nc1cc(C(F)(F)F)ccc1Cl)C1CCN(c2nnc(-n3cccc3)s2)CC1	8.3µM	i	i	i	i	i
COC(=O)C1=C(c2ccc(C(C)=O)cc2)C[C@@H]2CC[C@H]1N2C(=O)NCc1ccc2c(c1)OCO2	12µM	i	i	i	3.3µM	i
O=C(Nc1nc(-c2ccco2)c(-c2ccco2)s1)C1CC(=O)N(c2ccc3c(c2)OCCO3)C1 (stereo unspecified)	i	11µM	i	i	i	i
N#CC[C@H](c1ccccc1)N1CCN(Cc2ccccc2)CCC1=O	i	i	i	i	?	i
CCOP(=O)(NC12CC3CC(CC(C3)C1)C2)NC12CC3CC(CC(C3)C1)C2	3.7µM	i	i	i	2.9µM	i
O=c1cc(CO)occ1OCc1cccc(C(F)(F)F)c1	i	i	i	i	i	i
CC(CCc1ccccc1)NCC(O)c1ccc(O)c(C(N)=O)c1 (stereo unspecified)	13µM	i	i	i	?	i
CCOC(=O)CN(C(=O)CN1CCC(n2nnc3cc(C)ccc32)CC1)c1ccccc1	nt	i	i	i	5.2µM	i
Cc1ccccc1CSCc1nc2ccccc2[nH]1	?	i	?	i	i	i
SMILES	Pf growth 48h	Sm TGR inh	AmpC inh detg	SARS PLpro yeast	Pf growth 96h	AmpC inh no detg
CCCn1c(N)c(CC)c(=O)[nH]c1=O	?	i	i	i	i	i
Cc1nc(OCc2c(C)noc2C)c2ccccc2n1	i	i	i	i	i	i
CCOC(=O)c1c(S(=O)(=O)N2CCCC(C(=O)N3CCN(c4cccc(C)c4C)CC3)C2)c(C)n(C)c1C (stereo unspecified)	nt	i	i	nt	nt	nt
CC(C)(C)NC(=O)C(OC(=O)Cn1nnc(-c2ccc(F)cc2)n1)c1ccncc1 (stereo unspecified)	i	i	i	i	9.28µM	i
CNC(=O)NNC(=O)c1nc(-c2ccccc2)c(C)o1	i	i	i	i	?	i
C=C(C)CSc1nnc([C@H](CCSC)NC(=O)OC(C)(C)C)o1	nt	i[11.4 µM]	i	i	10.4µM	i
O=C(O)c1ccc(S(=O)(=O)c2ccc3c(c2)C(=O)N(Cc2ccco2)C3=O)cc1	i	i	i	i	nt	i
CCOC(=O)C1(Cc2cccc(OC)c2)CCCN(Cc2nccn2CC)C1 (stereo unspecified)	?	i	i	i	12µM	i
CC(C)CCn1c(=O)c2ccccc2n2c(=S)[nH]nc12	i	i	i	nt	i	i
O=C(CNc1ccc(F)cc1)c1ccccc1	?	nt	i	i	i	i
O=C1C(Cl)=CC(=Nc2ccc(O)cc2)C=C1Cl	?	0.89µM	?	i	i	28µM
Nc1ccc(Br)c[n+]1Cc1cccc2cccnc12	?	i	i	i	10µM	i
O=C(CN1C2CCCC1CC(NC(=O)c1ccccc1)C2)Nc1nccs1 (stereo unspecified)	?	i	i	i	9.3µM	i
CN1C(C(=O)NCc2ccccc2)CC2Cn3c(nc4ccccc43)C21 (stereo unspecified)	i	i	i	i	i	i
CCC(=O)Nc1ccc(C(=O)CN2C(=O)NC3(CCCCCC3)C2=O)cc1	i	i	i	i	i	i
Cc1ccsc1/C=N/NC(=O)c1nnn(-c2nonc2N)c1-c1ccc2c(c1)OCO2	3.3µM	i	i	i	0.13µM	i
CCOC(=O)c1nnn(-c2nonc2N)c1CSc1ccccc1	nt	i	i	i	3.3µM	i
O=C(NC1CC1)C1=C[C@@H](c2csc3ccccc23)C[C@@H](OCCCCO)O1	10.4µM	i	i	i	13.1µM	i
CCCOc1ccc(-c2nn(-c3ccccc3)cc2C2NC(=O)NC(C)=C2C(=O)OC(C)C)cc1 (stereo unspecified)	nt	i	i	nt	nt	nt
CCn1c(Cl)c(C=O)s/c1=N\S(=O)(=O)c1ccccc1	?	0.32µM	i	i	?	i
Cc1ccc(CNC2=NCCS2)cc1	?	i	i	i	3.3µM	i
CC(C)NC(=O)COc1ccc(S(=O)(=O)N2CCCC2)cc1	i	i	i	i	1.47µM	i
Cc1csc(NC(=O)CCN2C(=O)c3ccccc3S2(=O)=O)n1	i	i	i	i	i	i
Cc1ccc(C(=O)NC2CC3CCCC(C2)N3Cc2ccccc2)cc1 (stereo unspecified)	?	i	i	i	?	i
